HT1080-NT tox: qHTS for induction of synthetic lethality in tumor cells producing 2HG: qHTS for the HT-1080-NT fibrosarcoma cell line | HT-1080-NT fibrosarcoma viability, CellTiter-Glo ATP luminescence, 48 h | Potency, µM (titrated, usually from 46.1 µM), inactives show at the highest dose activity, negative = less viability, actives largely listed as cytotoxic | hit rate 1.6% among 360,000;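 also: NT is the 2HG producing partner of a matched IDH1 knockdown line; potency is read from the fitted curve at half-maximal effect; 0% = DMSO-treated cells and -100% = media-only wells without cells; nearly all actives have a fitted effect of over 55% in size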
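HT-1080-NT; 750 cells/well; 5% FBS RPMI; 48 h compound, 37 degrees C; CellTiter-Glo luminescence; curve fitting and curve-class assignment.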
HT1080 IDH1KD tx: qHTS for induction of synthetic lethality in tumor cells producing 2HG: qHTS for the HT-1080-IDH1KD cell line; HT-1080 IDH1 knockdown viability, ATP luminescence, 48 h; Potency, µM (titrated, usually from 46.1 µM), inactives show at the highest dose activity, negative = toxicity, actives largely listed as cytotoxic; hit rate 2% among 360,000; AID 686971, 2013;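 also: potency is read from the fitted curve at half-maximal effect; 0% = DMSO wells and -100% = cell-free medium wells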
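IDH1KD HT-1080 cells, 750/well, RPMI + 5% FBS; compound pinned after 2 h settling; 48 h, 37 °C; CellTiter-Glo luminescence; % activity normalised to DMSO and no-cell wells; curves fitted, classed by r2 and efficacy.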
IL-1B inflam inh: qHTS for Inhibitors of Inflammasome Signaling: IL-1-beta AlphaLISA Primary Screen; THP-1 LPS/ATP IL-1B secretion, AlphaLISA, 16 h; hits give low values; activity change, % at 57.5 µM; hit rate 4.7% among 360,000; AID 743279, 2014; in the data active = activity change below about -50%; inconclusive = mostly about -30% to -49%
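THP-1 cells pretreated 1 hr with compounds (up to 57.5 uM final), then stimulated with LPS (250 ng/mL final) plus ATP (1.25 mM final); secreted IL-1B measured by AlphaLISA after 16 hr, decreased signal indicating inhibition.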
DT40 TDP1 CPT: qHTS for Inhibitors of human tyrosyl-DNA phosphodiesterase 1 (TDP1): qHTS in cells in presence of CPT; hit rate 12% among 420,000; AID 686979, 2013; Potency, µM (series often up to 46.2 µM), inactives show at the highest dose activity change, negative = growth inhibition, usual class: inhibitors; chicken DT40 Tdp1-/-;hTDP1 cells + 20 nM CPT, ATP luminescence, 48 h; also: potency is read from the fitted curve at half-maximal effect; nearly all actives have a fitted effect of over 55% in size
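Chicken DT40 Tdp1-/- cells complemented with human TDP1, 400 cells/well, exposed to compounds plus 20 nM camptothecin for at least 48 h at 37 C; viability read as ATP content by CellTiter-Glo luminescence.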
TDP1 cell noCPT: qHTS for Inhibitors of human tyrosyl-DNA phosphodiesterase 1 (TDP1): qHTS in cells in absence of CPT; DT40 Tdp1-/- hTDP1 cells, no CPT, ATP luminescence, 48 h; Potency, µM (highest dose often 46.2 µM), for inactives: top-dose activity change, negative = growth inhibition, usual class: inhibitors; hit rate 15% among 420,000; AID 686978, 2013; also: potency is read from the fitted curve at half-maximal effect; nearly all actives have a fitted effect of over 55% in size
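DT40 Tdp1-/-;hTDP1 cells, no CPT (DMSO vehicle only), 400 cells/well; compounds pin-transferred; ≥48 hr, 37 °C; CellTiter-Glo 30 min RT dark, luminescence read.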
ELG1 DNA repair: qHTS screen for small molecules that inhibit ELG1-dependent DNA repair in human embryonic kidney (HEK293T) cells expressing luciferase-tagged ELG1; HEK293T ELG1-luciferase reporter, luminescence, 16 h; DNA damage induced by 5-fluorouridine; Potency, µM (highest dose often 46.1 µM), for inactives: at the highest dose activity change, negative = inhibition, hits mostly inhibitors; hit rate 2.3% among 330,000; AID 504467, 2011; also: potency is read from the fitted curve at half-maximal effect; nearly all actives have a fitted effect of over 55% in size
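DMSO vehicle served as the neutral condition. Each well held 2,000 cells given 5-fluorouridine plus compound; after 16 hr at 37 °C/5% CO2, ONE-Glo was added and luciferase measured 30 min later.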
* = called active by the depositor; ? = inconclusive; · = no result shown; [ ] = remark or other dose. Sampled rows, rich in hits. Any-hit rate of the full collection: about 19%. Unless noted, calls follow the shape of the dose curve; as a rule, active = well fitted curve in the direction sought with a large enough effect; inconclusive = small, poorly fitted or top-dose-only effect, or another doubt; inactive = no such curve, though single readings can be large; an effect the other way counts as inactive or inconclusive. Unless noted, % is scaled to controls: 0 for no effect and ±100 for the full control effect.

SMILES	HT1080-NT tox	HT1080 IDH1KD tx	IL-1B inflam inh	DT40 TDP1 CPT	TDP1 cell noCPT	ELG1 DNA repair
Cc1ccc(CNC(=O)C23CN(Cc4ccccc4)CC2C(c2ccc([N+](=O)[O-])cc2)=NO3)cc1 (centres undefined)	-5.6%	-2.5%	0.0	?	?	?
CCOC(=O)c1nnn(-c2nc(N3CCCC3)nc(N3CCCC3)n2)c1-c1ccccc1	0.6%	4.3%	16.8	18.4µM*	?	-14.4%
CC(C)(Oc1ccc(C2CCCc3ccccc32)cc1)C(=O)O (centres undefined)	·	·	·	0.1%	-9.4%	·
COc1cccc(CC(=O)Nc2c(C(=O)N3CCN(c4ccccc4F)CC3)oc3ccccc23)c1	·	·	·	5.8µM*	4.61µM*	·
COc1ccc(/C=c2/sc3n(c2=O)C(c2ccccc2OC)C2=C(N=3)c3ccccc3CC2)cc1O (centres undefined)	?	25.9µM*	-18.3	29.1µM*	23.1µM*	?
CC(=O)c1ccc(N2CCN(c3ncnc4c3c(-c3ccccc3)cn4-c3cccc(C)c3)CC2)cc1	·	·	·	-14.2%	-20.3%	·
Cc1ccc(N(CC(=O)NC(C)(C)C)C(=O)CNC(=O)c2cccs2)c(C)c1	-1.0%	-4.1%	12.6	16.6%	-13.5%	6.5%
CCCNC(=O)c1ccc(N2CCC3(CC2)CC(c2cccc(Br)c2)=NO3)c(N)c1	-13.0%	-11.4%	-3.4	?	?	?
Nc1ccc(NC(=O)c2cc(Cl)ccc2O)c(Cl)c1	·	·	·	-28.1%	?	·
CN(C(=O)Cn1cnc2onc(-c3ccc(F)cc3)c2c1=O)c1ccccc1Cl	·	·	·	20.6µM*	?	·
Cc1ccc(N2CCN(C(=O)C3CCN(S(=O)(=O)c4ccc5c(c4)oc(=O)n5C)CC3)CC2C)cc1 (centres undefined)	·	·	·	5.8µM*	3.66µM*	·
COc1ccc(CNc2nc3ccccc3n2C)c(OC)c1	-28.2%	-24.9%	?	?	16.4µM*	?
CCOC(=O)CSc1n[nH]c(NS(=O)(=O)c2ccccc2C(F)(F)F)n1	-2.7%	1.9%	-77.2*	7.6%	-4.8%	17.3%
O=C(NCc1ccccc1)c1cc(C2CCCCN2C(=O)OCCF)on1 (centres undefined)	0.9%	8.3%	2.6	1.0%	-9.5%	·
COc1ccc(NS(=O)(=O)c2cccc(C(=O)N/N=C/c3c(F)c(F)c(F)c(F)c3F)c2)cc1	?	?	0.0	20.6µM*	23.1µM*	·

Source: PubChem BioAssay
